From the supplement of paper PMC8728848
The entries come from a sample that favours the strongest signals as a whole.

Assays:
Experiment in all cases: glycan array binding signal (z-score within array); higher = stronger binding
Conditions in all cases: glycan notation: IUPAC condensed, linker removed
Gal(b1-4)GlcNAc = target: Gal(b1-4)GlcNAc
How it was run: (§1)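 The binding signal is a Z-score computed within each array and averaged over linkers. Arrays of the same protein sequence at different concentrations or buffers were also averaged together. Data originate from 3228 arrays in the Consortium for Functional Glycomics database, kept only where the protein sequence was available.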

[1] = target: Gal(b1-4)GlcNAc(b1-2)Man(a1-3)[GlcNAc(b1-4)][Gal(b1-4)GlcNAc(b1-2)Man(a1-6)]Man(b1-4)GlcNAc(b1-4)GlcNAc
How it was run: as §1

[2] = target: Gal(b1-4)GlcNAc(b1-3)Gal(b1-3)GalNAc
How it was run: as §1

Gal3S(b1-4)Glc6S = target: Gal3S(b1-4)Glc6S
How it was run: as §1

Gal6S(b1-4)Glc = target: Gal6S(b1-4)Glc
How it was run: as §1

GlcNAc(b1-3)Gal(b1-4)Glc = target: GlcNAc(b1-3)Gal(b1-4)Glc
How it was run: as §1

[3] = target: GlcNAc(b1-3)Gal(b1-4)GlcNAc(b1-3)Gal(b1-4)GlcNAc(b1-2)[GlcNAc(b1-3)Gal(b1-4)GlcNAc(b1-3)Gal(b1-4)GlcNAc(b1-6)]Man(a1-6)[GlcNAc(b1-3)Gal(b1-4)GlcNAc(b1-3)Gal(b1-4)GlcNAc(b1-2)Man(a1-3)]Man(b1-4)GlcNAc(b1-4)[Fuc(a1-6)]GlcNAc
How it was run: as §1

[4] = target: GlcNAc(b1-3)Gal(b1-4)GlcNAc(b1-3)Gal(b1-4)GlcNAc(b1-3)Gal(b1-4)GlcNAc(b1-2)[GlcNAc(b1-3)Gal(b1-4)GlcNAc(b1-3)Gal(b1-4)GlcNAc(b1-3)Gal(b1-4)GlcNAc(b1-6)]Man(a1-6)[GlcNAc(b1-3)Gal(b1-4)GlcNAc(b1-3)Gal(b1-4)GlcNAc(b1-3)Gal(b1-4)GlcNAc(b1-2)Man(a1-3)]Man(b1-4)GlcNAc(b1-4)[Fuc(a1-6)]GlcNAc
How it was run: as §1

[5] = target: GlcNAc(b1-3)Gal(b1-4)GlcNAc(b1-3)Gal(b1-4)GlcNAc(b1-3)Gal(b1-4)GlcNAc(b1-3)Gal(b1-4)GlcNAc(b1-2)[GlcNAc(b1-3)Gal(b1-4)GlcNAc(b1-3)Gal(b1-4)GlcNAc(b1-3)Gal(b1-4)GlcNAc(b1-3)Gal(b1-4)GlcNAc(b1-6)]Man(a1-6)[GlcNAc(b1-3)Gal(b1-4)GlcNAc(b1-3)Gal(b1-4)GlcNAc(b1-3)Gal(b1-4)GlcNAc(b1-3)Gal(b1-4)GlcNAc(b1-2)Man(a1-3)]Man(b1-4)GlcNAc(b1-4)[Fuc(a1-6)]GlcNAc
How it was run: as §1

GlcNAc(b1-3)GalNAc = target: GlcNAc(b1-3)GalNAc
How it was run: as §1

[6] = target: GlcNAc(b1-3)[GlcNAc(b1-6)]Gal(b1-4)GlcNAc
How it was run: as §1

[7] = target: Man(a1-2)Man(a1-3)[Man(a1-2)Man(a1-6)]Man
How it was run: as §1

[8] = target: Man(a1-3)[Man(a1-6)]Man(b1-4)GlcNAc(b1-4)[Fuc(a1-6)]GlcNAc
How it was run: as §1

[9] = target: Neu5Ac(a2-3)Gal(b1-3)GlcNAc(b1-2)Man(a1-3)[GlcNAc(b1-4)][Neu5Ac(a2-3)Gal(b1-3)GlcNAc(b1-2)Man(a1-6)]Man(b1-4)GlcNAc(b1-4)GlcNAc
How it was run: as §1

[10] = target: Neu5Ac(a2-3)Gal(b1-4)GlcNAc
How it was run: as §1

[11] = target: Neu5Ac(a2-3)Gal(b1-4)GlcNAc(b1-2)Man(a1-3)[Neu5Ac(a2-6)Gal(b1-4)GlcNAc(b1-2)Man(a1-6)]Man(b1-4)GlcNAc(b1-4)GlcNAc
How it was run: as §1

[12] = target: Neu5Ac(a2-3)Gal(b1-4)GlcNAc(b1-2)[Neu5Ac(a2-3)Gal(b1-4)GlcNAc(b1-4)]Man(a1-3)[GlcNAc(b1-4)][Neu5Ac(a2-3)Gal(b1-4)GlcNAc(b1-2)[Neu5Ac(a2-3)Gal(b1-4)GlcNAc(b1-6)]Man(a1-6)]Man(b1-4)GlcNAc(b1-4)GlcNAc
How it was run: as §1

[13] = target: Neu5Ac(a2-3)[GalNAc(b1-4)]Gal(b1-4)GlcNAc(b1-3)GalNAc
How it was run: as §1

[14] = target: Neu5Ac(a2-6)Gal(b1-4)GlcNAc(b1-3)Gal(b1-4)GlcNAc(b1-2)Man(a1-3)[Neu5Ac(a2-6)Gal(b1-4)GlcNAc(b1-3)Gal(b1-4)GlcNAc(b1-2)Man(a1-6)]GalNAc
How it was run: as §1

[15] = target: Neu5Ac(a2-6)Gal(b1-4)GlcNAc(b1-3)Gal(b1-4)GlcNAc(b1-3)Gal(b1-4)GlcNAc
How it was run: as §1

[16] = target: Neu5Ac(a2-6)Gal(b1-4)GlcNAc(b1-3)Gal(b1-4)GlcNAc(b1-3)Gal(b1-4)GlcNAc(b1-2)Man(a1-3)[Neu5Ac(a2-6)Gal(b1-4)GlcNAc(b1-3)Gal(b1-4)GlcNAc(b1-3)Gal(b1-4)GlcNAc(b1-2)Man(a1-6)]GalNAc
How it was run: as §1

[17] = target: Neu5Ac(a2-6)Gal(b1-4)GlcNAc(b1-3)Gal(b1-4)[Fuc(a1-3)]GlcNAc(b1-3)Gal(b1-4)[Fuc(a1-3)]GlcNAc
How it was run: as §1

[18] = target: Neu5Ac(a2-6)Gal(b1-4)GlcNAc(b1-6)[Gal(b1-3)GlcNAc(b1-3)]Gal(b1-4)Glc
How it was run: as §1

[19] = target: Neu5Ac(a2-6)GlcNAc(b1-4)GlcNAc(b1-4)GlcNAc
How it was run: as §1

[20] = target: Neu5Ac(a2-8)Neu5Ac(a2-3)Gal(b1-3)GalNAc(b1-4)[Neu5Ac(a2-8)Neu5Ac(a2-3)]Gal(b1-4)Glc
How it was run: as §1

[21] = target: Neu5Ac9Ac(a2-6)Gal(b1-4)GlcNAc
How it was run: as §1

B1: Epa8 (Candida glabrata) (protein)
chain: MGSSHHHHHHSSGLVPRGSHMASSRALSDYPLGCSPLLGTKLTPGLSMELYEYPLDNHGIGPHCWDPAYLNPEYPRTGFESHKLIGTAQNVMSLNFEHRTQDCHVEFSNLPASFNFPDQITLTNFTMLLYGYFKPKESGRYRFHMEADDLLLMNLGAGNAFDCCAHEATRNNLGDYIAYDIWAGTRKDVEVFLEKEVFYPLRLFFNNRDGRAALDFSYYLNGATEPGTDIPELLFSLPDGESCPAYI
For B1, the “glycan array binding signal (z-score)” value (Gal(b1-4)GlcNAc) was -0.292, the “glycan array binding signal (z-score)” value [1] was -1.47 and the “glycan array binding signal (z-score)” value [2] was -1.06. The “glycan array binding signal (z-score)” value (Gal3S(b1-4)Glc6S) was 0.684, the “glycan array binding signal (z-score)” value (Gal6S(b1-4)Glc) was 0.199 and the “glycan array binding signal (z-score)” value (GlcNAc(b1-3)Gal(b1-4)Glc) was -0.331. The “glycan array binding signal (z-score)” value [3] was 3.86, the “glycan array binding signal (z-score)” value [4] was 3 and the “glycan array binding signal (z-score)” value [5] was 2.23. For the same binder, the “glycan array binding signal (z-score)” value (GlcNAc(b1-3)GalNAc) was -0.661, the “glycan array binding signal (z-score)” value [6] was 0.492 and the “glycan array binding signal (z-score)” value [7] was -0.246. For the same binder, the “glycan array binding signal (z-score)” value [8] was 2.33, the “glycan array binding signal (z-score)” value [9] was 1.49 and the “glycan array binding signal (z-score)” value [10] was -0.315. For the same binder, the “glycan array binding signal (z-score)” value [11] was 0.195, the “glycan array binding signal (z-score)” value [12] was -0.346 and the “glycan array binding signal (z-score)” value [13] was 0.105. For the same binder, the “glycan array binding signal (z-score)” value [14] was 2.31, the “glycan array binding signal (z-score)” value [15] was -0.084 and the “glycan array binding signal (z-score)” value [16] was 3.31. The “glycan array binding signal (z-score)” value [17] was -0.491, the “glycan array binding signal (z-score)” value [18] was -0.638 and the “glycan array binding signal (z-score)” value [19] was -0.271. The “glycan array binding signal (z-score)” value [20] was 0.256 and the “glycan array binding signal (z-score)” value [21] was -0.4.
